Out of some 5,500 compounds screened, about 2,000 (36%) were called active. Not shown: some 18% with an inconclusive outcome. Rule as the data show it: active = normalized growth mostly below about 0.91 (no sharp cut-off); inconclusive = no clear call, values can overlap the other calls; inactive = mostly above about 0.92. Some of the results follow.
Test: chemical genetic growth profiling, strain panel (AID 1159580);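 also: tested at 20 µM; growth read once vehicle control cultures reached saturation at 30 °C; 1 = growth at the plate median or of vehicle wells; lower values mean less growth of the strain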
Conditions: growth OD

Measured: normalized growth

O=C(NNC(=O)c1ccc[nH]1)Nc1cc(Cl)cc(Cl)c1
inactive: S. cerevisiae deletion strains, locus YAL013W, strain DEP1, hits give low values 1.01 | S. cerevisiae deletion strains, locus YBR229C, strain ROT2, hits give low values 1 | S. cerevisiae deletion strains, locus YDL101C, strain DUN1, hits give low values 0.991 | S. cerevisiae deletion strains, locus YDR150W, strain NUM1, hits give low values 0.994 | S. cerevisiae deletion strains, locus YEL061C, strain CIN8, hits give low values 0.996 | S. cerevisiae deletion strains, locus YGR078C, strain PAC10, hits give low values 1 | S. cerevisiae deletion strains, locus YGR229C, strain SMI1, hits give low values 1.02 | S. cerevisiae deletion strains, locus YHR030C, strain SLT2, hits give low values 1.07 | S. cerevisiae deletion strains, locus YHR087W, strain rtc3, hits give low values 1.02 | S. cerevisiae deletion strains, locus YJR043C, strain POL32, hits give low values 1.01 | S. cerevisiae deletion strains, locus YJR075W, strain HOC1, hits give low values 1.01 | S. cerevisiae deletion strains, locus YKL190W, strain CNB1, hits give low values 1.01 | S. cerevisiae deletion strains, locus YLR039C, strain RIC1, hits give low values 1.05 | S. cerevisiae deletion strains, locus YLR058C, strain SHM2 (second series), hits give low values 1.01 | S. cerevisiae deletion strains, locus YLR085C, strain ARP6, hits give low values 1.04 | S. cerevisiae deletion strains, locus YLR262C, strain YPT6, hits give low values 1.03 | S. cerevisiae deletion strains, locus YML094W, strain GIM5, hits give low values 0.992 | S. cerevisiae deletion strains, locus YMR219W, strain ESC1, hits give low values 1 | S. cerevisiae deletion strains, locus YMR263W, strain SAP30, hits give low values 1.02 | S. cerevisiae deletion strains, locus YNL128W, strain TEP1, hits give low values 1.03 | S. cerevisiae deletion strains, locus YNL153C, strain GIM3, hits give low values 0.988 | S. cerevisiae deletion strains, locus YNL298W, strain CLA4 (second series), hits give low values 1.05 | S. cerevisiae deletion strains, locus YNL322C, strain KRE1, hits give low values 0.996 | S. cerevisiae deletion strains, locus YNR030W, strain Alg12, hits give low values 1.01 | S. cerevisiae deletion strains, locus YOL006C, strain TOP1, hits give low values 1.08 | S. cerevisiae deletion strains, locus YPL055C, strain LGE1, hits give low values 1.02 | S. cerevisiae deletion strains, locus YPL241C, strain CIN2, hits give low values 0.922 | S. cerevisiae deletion strains, locus YPR135W, strain CTF4, hits give low values 1 | S. cerevisiae strains, strain wild type, hits give low values 1.02
